# Inconclusive results are not listed. Calls of active or inactive are those of the source. Calls come from the whole dose curve; as a rule, active = well fitted cell-killing curve with a large enough effect; inconclusive = small, poorly fitted or top-dose-only effect; inactive = flat fitted curve, though single readings scatter.
# Assay: qHTS of pediatric cancer cell lines to identify multiple opportunities for drug repurposing: Primary screen for control Hh wild type fibroblast cells (AID 1347106); note: nearly all actives have a fitted effect of over 55% in size;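 for activity change, negative = cytotoxic: a drop in luminescence marks cytotoxicity and a rise apparent proliferation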
# Conditions: Hh wild-type fibroblast viability, CellTiter-Glo luminescence, 48 h; series mostly up to 46 µM; activity change, negative = cytotoxic: at the top concentration
# Text: Drug repurposing or repositioning has been offered as a strategy for drug development in oncology programs. This approach has special potential for childhood cancers and other rare or orphan diseases, where the expected return on new drug development has been a disincentive to pharmaceuticals.
# In this project we exploit the poly-pharmacology of drugs to discover new indications via phenotypic screening of a panel of 19 well-characterized cell lines derived from solid tumors seen in children and adolescents. The goal is to identify approved drugs with previously unrecognized anticancer properties that has the potential to reveal new mechanisms and biological processes involved in carcinogenesis or drug resistance. We employed a titration-based paradigm (quantitative high-throughput screening or qHTS), where all compounds were tested at multiple concentrations for their effect on cell viability. Concentration-response curves (CRCs) were derived directly from the primary screen, and both potency and efficacy values were used to identify compounds with robust bioactivity profiles. We screened the NIH Chemical Genomics Center (NCGC) Pharmaceutical Collection (NPC) and Mechanism Interrogation Plate (MIPE) small molecule collections of approved and investigational compounds against these cell lines; and measured metabolically active cells after 48 hours of compound treatment as a proxy for cell viability.
# Assay Submitter: Nathalia J. Martinez, National Center for Advancing Translational Sciences, National Institutes of Health, Rockville, MD, USA; email: natalia.martinez@nih.gov
# [1] Shen, M et al. Quantitative high-throughput phenotypic screening of pediatric cancer cell lines identifies multiple opportunities for drug repurposing. Oncotarget 2017 Dec 19;9(4):4758-4772. PMID 29435139.
# The cells were obtained from University of North Carolina (UNC), Pediatric Preclinical Testing Program (PPT), and Coriell Institute (CI).
# qHTS cell viability assay:
# Cells were assayed in growth media at a density of 500-1,000 cells/well. Five microliters of cells were dispensed into 1,536-well, white, solid-bottom, TC-treated plates (Greiner Bio One) using a multidrop dispenser and incubated at 37 degrees C, 5% CO2, under a humidified atmosphere for 5 hours. Twenty-three nanoliters of compounds and controls (neutral control DMSO or positive control bortezomib at final concentration of 2.3 µM) were subsequently transferred by Kalypsys pintool. For primary screens, the MIPE collection was tested at 11-point dilutions (final concentrations range from 0.78 nM to 46 µM) and the NPC collection at 8-point dilutions (final concentrations range from 0.59 nM to 46 µM). Compounds tested in follow-up screens were assayed at 11-point dilutions. Cells were incubated for 48 hours, followed by addition of 3 µL of CellTiter-Glo (Promega). After a 15 min incubation at room temperature, samples were analyzed for luminescence intensity using a ViewLux High-throughput CCD imager equipped with clear filters.
# % is set by controls: 0 for no effect and ±100 for the full control effect; potency is the fitted concentration of half-maximal effect.
Compound,Potency,"activity change, negative = cytotoxic"
COCCn1c2c([n+](Cc3cnccn3)c1C)C(=O)c1ccccc1C2=O,0.264 µM (active),–
OCc1ccc(-c2ccc(-c3ccc(CO)s3)o2)s1,–,-1.57% (inactive)
COc1cccc(-c2ccc(NC(=O)C3=C(C(=O)O)CCC3)c(F)c2)c1,–,0.363% (inactive)
COc1ccc(-n2nc(C(N)=O)c3c2C(=O)N(c2ccc(N4CCCCC4=O)cc2)CC3)cc1,–,-1.94% (inactive)
O=C1CCC[C@@H]2[C@H]3CCC[N+]4([O-])CCC[C@@H](CN12)[C@@H]34 (stereo not given in full),–,7.47% (inactive)
NC1(Cc2ccc(Cl)cc2)CCN(c2ncnc3[nH]ccc23)CC1,–,-11.6% (inactive)
Cc1cn2cc(C(=O)N(C)CCO)cc(N[C@@H]3CCOc4cccc(C)c43)c2n1,–,-3.05% (inactive)
Cn1cc(-c2[nH]c3cc(NC(=O)[C@H](N)C4CCCCC4)cc4c3c2C=NNC4=O)cn1,–,-10% (inactive)
COc1ccc(C=Cc2cc(OC)c(OC)c(OC)c2)cc1O,–,-23.9% (inactive)
C[C@]12CC[C@H](O)CC1=CCC1C2CC[C@]2(C)C(n3cnc4ccccc43)=CCC12 (stereo not given in full),–,7.05% (inactive)
COc1ccc2c(OCc3nnc4ccc(-c5ccccc5)nn34)ccnc2c1,–,6.73% (inactive)
CC(=O)c1c(C)c2cnc(Nc3ccc(N4CCNCC4)cn3)nc2n(C2CCCC2)c1=O,–,-5.09% (inactive)
Nc1nc(-c2nn(Cc3ccccc3F)c3ncccc23)nc(N)c1N1CCOCC1,–,-1.19% (inactive)
CN(c1ncccc1CNc1nc(Nc2ccc3c(c2)CC(=O)N3)ncc1C(F)(F)F)S(C)(=O)=O,20.9 µM (active),–
O=c1[nH]nc(Sc2ncc([N+](=O)[O-])s2)n1-c1ccc2c(c1)OCCO2,14.8 µM (active),–
COC(=O)[C@]12CCC(C)(C)C[C@@H]1[C@@H]1C(=O)C=C3[C@@]4(C)C=C(C#N)C(=O)C(C)(C)[C@@H]4CC[C@@]3(C)[C@]1(C)CC2,5.9 µM (active),–
CN(C1CCc2c(c3ccccc3n2CC(=O)O)C1)S(=O)(=O)c1ccc(F)cc1 (stereo not given),–,12.1% (inactive)
CC(C)C[C@H](NC(=O)CNC(=O)c1cc(Cl)ccc1Cl)B(O)O,1.05 µM (active),–
CC(C)c1nn(-c2c(Cl)cccc2Cl)c2nc(Cc3ccc(OCCO)cc3)[nH]c(=O)c12,–,-23.5% (inactive)
Cc1cnc(Nc2ccc(F)cc2Cl)nc1-c1c[nH]c(C(=O)N[C@H](CO)c2cccc(Cl)c2)c1,–,-18.8% (inactive)

Compound,Potency,"activity change, negative = cytotoxic"
CC1=C(CO)C(=O)O[C@@H]([C@@H](C)[C@H]2CC[C@H]3[C@@H]4C[C@H]5O[C@]56[C@@H](O)C=CC(=O)[C@]6(C)[C@@H]4CC[C@]23C)C1,–,31.7% (inactive)
C=CC(=O)Nc1cc2c(Nc3ccc(F)c(Cl)c3)ncnc2cc1OCCCN1CCOCC1,–,7.12% (inactive)
O=C(NCCS(=O)(=O)c1ccc(C(F)(F)F)cn1)c1ccc(Cl)cc1,–,4.22% (inactive)
CC(C)(C)c1cc(C(C)(C)C)c(NC(=O)c2c[nH]c3ccccc3c2=O)cc1O,–,11.5% (inactive)
Cc1cc(Nc2cc(N3CCN(C)CC3)nc(Sc3ccc(NC(=O)C4CC4)cc3)n2)n[nH]1,–,3.16% (inactive)
CS(=O)(=O)N1CCN(Cc2cc3nc(-c4cccc5[nH]ncc45)nc(N4CCOCC4)c3s2)CC1,–,-19.3% (inactive)
CC(C)c1ccc(Cn2ccc3c4c(N)nc(NC5CC5)nc4ccc32)cc1,–,-13.3% (inactive)
COc1cc(C)c(Sc2cnc(NC(=O)c3ccc(CNC(C)C(C)C)cc3)s2)cc1C(=O)N1CCN(C(C)=O)CC1 (stereo not given),–,-12.1% (inactive)
CC(=O)SC[C@@H](C)C(=O)N1CCC[C@H]1C(=O)N[C@@H](Cc1ccccc1)C(=O)O,–,-4.47% (inactive)
CC(O)C1C(=O)N2C(C(=O)O)=C(SC3CNC(C(=O)N(C)C)C3)C(C)C12 (stereo not given),–,-1.48% (inactive)
O=C(CCCCCCNC(=O)c1cnc(N(c2ccccc2)c2ccccc2)nc1)NO,–,-15.9% (inactive)
O=C(O)c1ccc2c(c1)nc(Nc1cccc(Cl)c1)c1ccncc12,–,-8.11% (inactive)
COc1ccc(CC2SC(=O)NC2=O)cc1C(=O)NCc1ccc(C(F)(F)F)cc1 (stereo not given),–,-1.33% (inactive)
CCC(=C(c1ccccc1)c1ccc(OCCN(C)C)cc1)c1ccccc1,–,-1.75% (inactive)
O=C(O)CCCc1c[nH]c2ccccc12,–,0.323% (inactive)
N#Cc1c(O)c2c(-c3ccc(-c4ccccc4O)cc3)csc2[nH]c1=O,–,9.78% (inactive)
NC(=O)c1cccc2cn(-c3ccc([C@@H]4CCCNC4)cc3)nc12,–,2.44% (inactive)
CN1CCC(CNc2ccc3ncc(-c4cccc(OC(F)(F)F)c4)n3n2)CC1,18.7 µM (active),–
CC(C)=CCCC(C)=CCCC(C)=CCSc1ccccc1C(=O)O,8.33 µM (active),–
C=CC(=O)Nc1cccc(Oc2nc(Nc3ccc(N4CCN(C)CC4)cc3OC)ncc2Cl)c1,–,-23.5% (inactive)

# — PubChem BioAssay (NCATS)
